GPR151 activ = activates the human receptor GPR151; activation, % at 11.2 µM; AID 1508602; Q8TDV0; PathHunter beta-arrestin GPR151 cells, luminescence; 650,000 compounds, 1% hits; in the data active = activation above about 4.9%
FBW7 act = activators of human E3 ligase FBW7; AlphaScreen FBW7–phospho-cyclin E peptide binding, activator screen; 650,000 compounds, 0.13% hits; Q969H0; AID 1259310; normalized activity (activation), % at 26.1 µM; in the data active = normalized activity above about 1.9%;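 note: purified mutant Fbw7 with reduced substrate affinity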
TEAD-YAP block = TEAD-YAP interaction inhibition; HEK-TIYL cells, TEAD-Gal4/YAP UAS-luciferase luminescence; inhibition, % at 9.12 µM; 640,000 compounds, 1.4% hits; AID 1259422; in the data active = inhibition above about 32%
MITF inh = blocks human microphthalmia-associated transcription factor; inhibition, % at 2.6 µM; O75030; AlphaScreen MITF homodimerization, bead proximity signal; 650,000 compounds, 0.91% hits; in the data active = inhibition above about 50%
Target sequence (O75030 whole entry, looked up): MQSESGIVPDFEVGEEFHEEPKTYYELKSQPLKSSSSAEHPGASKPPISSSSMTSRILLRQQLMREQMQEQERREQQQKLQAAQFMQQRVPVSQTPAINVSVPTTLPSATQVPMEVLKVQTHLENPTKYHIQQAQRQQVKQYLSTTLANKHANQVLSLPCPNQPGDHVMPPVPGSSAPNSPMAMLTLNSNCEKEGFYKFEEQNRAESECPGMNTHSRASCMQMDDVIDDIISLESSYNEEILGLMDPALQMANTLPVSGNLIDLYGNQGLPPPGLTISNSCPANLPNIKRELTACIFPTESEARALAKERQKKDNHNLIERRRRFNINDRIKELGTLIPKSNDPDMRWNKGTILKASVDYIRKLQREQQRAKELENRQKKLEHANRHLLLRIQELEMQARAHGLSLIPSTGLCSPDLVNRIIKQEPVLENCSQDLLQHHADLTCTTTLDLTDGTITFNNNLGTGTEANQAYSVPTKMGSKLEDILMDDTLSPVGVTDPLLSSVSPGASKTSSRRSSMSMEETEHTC
GPR151 conf act = confirmation of human GPR151 activators | shares compounds with GPR151 activ | GPR151 PathHunter beta-arrestin cells, luminescence, 90 min; % of EA-reagent control over plate median | activation, % at 11.2 µM | 6,700 tested, under 10 active;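 active = mean percent activation across replicates above the confirmation screen cutoff of 4.91%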
GPR119 counter = activates human GPR119 in a GPR151 counter-screen. shares compounds with GPR151 activ. 6,700 compounds, 0.3% hits. GPR119 PathHunter beta-arrestin cells, luminescence, 90 min; 0 = compound-well median, 100 = enzyme-acceptor control. activation, % at 11.2 µM. AID 1508611;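 active = mean percent activation in the counterscreen above 29.09%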;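 note: counterscreen on off-target GPR119 to flag nonselective hits from the GPR151 activator screen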
Numbers stand for hits; 0 = inactive; - = no result given; ! = repeats disagree. The list is not random: actives were taken first. Their share in the collection is about 3.5%.

SMILES	GPR151 activ	FBW7 act	TEAD-YAP block	MITF inh	GPR151 conf act	GPR119 counter
C/C(CC(=O)Nc1ccc2c(c1)OCCO2)=N\NC(=O)Cc1cccc2ccccc12	0	0	0	0	-	-
CCC(c1nnnn1C(C)(C)CC)N1CCN(Cc2ccccc2)CC1 (stereo not drawn)	6.3	0	0	0	0	0
C=CCNC(=O)c1sc(=S)n(CCc2ccccc2)c1N	5.2	0	0	0	0	0
COC(=O)CN1C(=O)S/C(=C/c2ccc(OCC(=O)O)c(Br)c2)C1=O	6.9	0	0	0	0	0
CCCCS(=O)(=O)N1CCc2cc(OC)c(OC)cc2C1CC(=O)O (stereo not drawn)	0	0	0	0	-	-
CCCCOc1nc2ccccc2nc1C(C#N)C(=O)OCC (stereo not drawn)	5.3	0	0	0	0	0
CCC(=O)N1CCN(c2ccc(NC(=O)c3ccco3)cc2Cl)CC1	0	0	0	0	-	-
CCCN(CCC)CCN1C(=O)C2C(C(=O)Nc3ccc(F)c(Cl)c3)C3C=CC2(O3)C1C(=O)NC1CCCC(C)C1C (stereo not drawn)	6.9	0	0	0	0	0
CC1=C(C(=O)N2CCCC2)C2(CCCCCC2)OC1=O	0	0	0	0	-	-
NC(=O)c1ccccc1NC(=O)CCn1c(=O)oc2ccccc21	5.0	0	0	0	0	0
Cc1ccc(C(=O)NCc2ccco2)c(Cl)c1	8.7	0	0	0	0	0
N#Cc1ccccc1CN1CCN(Cc2cc(F)cc(F)c2)CCC1=O	0	0	0	0	-	-
O=C(Nn1c(SCc2ccc(Cl)cc2)nc2ccccc2c1=O)c1cccs1	0	0	0	0	-	-
COCCN1C(=O)C(O)=C(C(=O)c2cc3ccccc3o2)C1c1cccc([N+](=O)[O-])c1 (stereo not drawn)	5.7	0	0	0	0	0
CS(=O)(=O)N(CC(=O)N1CCN(c2ccccc2)CC1)Cc1ccc(Cl)cc1	5.0	0	0	0	0	0
N#CC(C#N)C(C#N)(C#N)C1CCCCC1=O (stereo not drawn)	0	0	0	0	-	-
COc1ccc(CCNC(=O)CSc2nc3nc(C)c(Cc4ccccc4C)c(C)n3n2)cc1OC	0	0	0	0	-	-
O=C1C(=O)N(CCN2CCOCC2)C(c2cccnc2)/C1=C(/O)c1ccc(Br)cc1 (stereo not drawn)	0	0	0	0	-	-
COc1cc(NC(=O)c2c(C)cc3ccccn23)cc(OC)c1OC	7.3	0	0	0	0	0
COc1ccc(Cl)cc1C(=O)Nn1c(-c2ccc(Br)cc2)nc2ccccc2c1=O	0	0	0	0	-	-
Clc1ccc(C(Cn2ccnc2)OCc2c(Cl)cccc2Cl)c(Cl)c1 (stereo not drawn)	10	0	-	0	0	0
CC1Sc2ccccc2N(Cc2ccc(C(F)(F)F)nc2)C1=O (stereo not drawn)	5.4	0	0	0	0	0
Cc1cc(N2C(=O)CSC23C(=O)Nc2ccccc23)ccc1Br (stereo not drawn)	0	0	0	0	-	-
N#CC1=C(N)Oc2c(oc(CO)cc2=O)C1C1CCCCC1 (stereo not drawn)	0	0	0	0	-	-
O=C(N/N=C/c1ccc(O)cc1)c1cc(-c2ccc(Br)cc2)n[nH]1	0	0	0	0	-	-
SMILES	GPR151 activ	FBW7 act	TEAD-YAP block	MITF inh	GPR151 conf act	GPR119 counter
Nc1nc(SCc2cn3cc(Br)ccc3n2)n[nH]1	7.6	0	0	0	0	0
CCSC1=C(C#N)C(c2ccc(O)cc2)CC(=O)N1 (stereo not drawn)	6.2	0	0	0	0	0
Cc1ccc(C)c(NC(=O)C(C)N2Cc3ccccc3C2=O)c1 (stereo not drawn)	0	0	0	0	-	-
O=C1NC2(CCCCCC2)Cc2ccccc21	7.9	0	0	0	0	0
C=CCc1ccc(OCCNC2CCCC2)c(OC)c1	0	0	0	0	-	-
CCOC(=O)c1cccc(NC(=O)CCc2c(C)nc3nc(CN)nn3c2C)c1	5.9	0	0	0	0	0
COc1ccc(NC(=O)c2nnn(Cc3ccccc3)c2N)cc1	8.1	0	0	0	0	0
CCCC(=O)N1CCN(S(=O)(=O)c2ccc(F)cc2)CC1	0	0	0	0	-	-
COc1nc(NCCO)nc(-c2c(C)nn(C)c2C)n1	14	0	0	0	0	0
CCOC(=O)c1ccc(NC(=O)CCC(=O)N2CC(C)Oc3ccc(C)cc32)cc1 (stereo not drawn)	0	0	0	0	-	-
O=C(Cn1cnc2scc(-c3ccc(Cl)cc3)c2c1=O)N1CCCC1	0	0	0	0	-	-
Cc1ccc([N+](=O)[O-])cc1NC(=O)c1c(-c2c(Cl)cccc2Cl)noc1C	0	0	0	0	-	-
CCOC(=O)COc1cccc(/C=C2\Oc3cc(OC)ccc3C2=O)c1	0	0	0	0	-	-
COc1cccc(C2=NN3C(C2)c2cccc(OC)c2OC3c2ccc(F)c(F)c2)c1 (stereo not drawn)	0	0	0	0	-	-
CCn1c(N2CCN(CC(=O)Nc3ccc(OC)cc3)CC2)nc2ccccc21	0	0	0	0	-	-
COc1ccccc1OCC(=O)Nc1ncc(Cc2ccc(Br)cc2)s1	0	0	0	0	-	-
COC(=O)C1=C(C)NC(=S)NC1c1ccccc1OCC(=O)N1CCCCC1 (stereo not drawn)	0	0	0	0	-	-
COC(=O)C1=C(C(=O)OC)SC2(S1)C(C(=O)OC)=C(C(=O)OC)SC1=C2c2cc(C)c(C)cc2NC1(C)C	5.8	0	0	0	0	0
CCCCC/C=C\C/C=C\C/C=C\C[C@H]1O[C@H]1CCCC(=O)O	5.8	-	-	0	0	0
O=C(Nc1cc(F)ccc1F)C1CCCN(c2ncnc3c2nc2n3CCCCC2)C1 (stereo not drawn)	8.0	0	0	0	0	0
CCOc1ccc2nc(Nc3nc(C)cc(-c4ccccc4)n3)nc(C)c2c1	0	0	0	0	-	-
COC(=O)c1cc2sc(C)cc2n1Cc1cc(=O)n2ccccc2n1	9.1	0	0	0	0	0
COc1ccc(S(=O)(=O)N2CCCCC2)cc1[N+](=O)[O-]	5.0	0	0	0	0	0
C#CCN1C(=O)S/C(=C/c2ccc3c(c2)OCO3)C1=O	0	0	0	0	-	-
C=CCn1c(SCC(=O)Nc2cccc(SC)c2)nnc1-c1ccccc1O	5.7	0	0	0	0	0
c1ccc2c(c1)sc1nnc(SCc3cn4cccnc4n3)n12	5.0	0	0	0	0	0
C=CCS/C(=C(/C#N)C(N)=O)c1cc2c([nH]1)CCCC2	8.6	0	0	0	0	0
Cn1c(N)c(S(=O)(=O)N2CCN(c3ccccc3Cl)CC2)c(=O)n(C)c1=O	26	0	0	0	0	0
Cc1nc(N)sc1C(=O)N/N=C/c1c(F)cccc1Cl	0	0	0	0	-	-
CC(C)c1nc(C(=O)N2CCCC(N3CCOCC3)C2)cs1 (stereo not drawn)	6.7	0	0	0	0	0

High-throughput results as filed in PubChem BioAssay.
